Drawing on PubChem BioAssay (Tox21), this text covers Potency and max response for 19 compounds.

A short description of experiment [1]: qHTS RealTime-Glo MT Cell Viability Assay in HepG2 cells - 8 hour (AID 1224873). Note: nearly all actives have a fitted effect of over 55% in size. Note: potency is the fitted concentration of half-maximal effect. Particulars: RealTime-Glo luminescence; series mostly up to 76.8 µM. The essentials: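 HepG2 cells mixed with RealTime-Glo MT reagents (NanoLuc plus cell-permeant prosubstrate) were seeded at 600 cells/well, incubated 5 h at 37 C/5% CO2, then pinned with compounds in DMSO; nonlytic luminescence tracked viability during 40 h treatment.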
A general note: qHTS replaces the single test concentration by a dilution series.

Experiment [2] can be described thus: qHTS RealTime-Glo MT Cell Viability Assay in HEK293 cells - 40 hour (AID 1224874). Note: nearly all actives have a fitted effect of over 50% in size. Note: potency is the fitted concentration of half-maximal effect. Particulars: RealTime-Glo luminescence; max response: stronger effect = lower value. The method in brief:
(§1)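 Viable HEK293 cells reduce a cell-permeant prosubstrate; the product diffuses out and is consumed by NanoLuc in the medium to give light. Compounds went in after a 5 h incubation and plates were read over the treatment course.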

Experiment [3] is described as follows: qHTS RealTime-Glo MT Cell Viability Assay in HepG2 cells - 32 hour (AID 1224877). Note: nearly all actives have a fitted effect of over 55% in size. Note: potency is the fitted concentration of half-maximal effect. Particulars: RealTime-Glo luminescence; series mostly up to 76.8 µM. The method in brief:
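Compound treatment began 5 h after plating HepG2 cells (600/well) with NanoLuc luciferase and prosubstrate. Plates stayed at 37 C for 40 h; luminescence was captured at six time points, 0 h through 40 h.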

Experiment [4] can be described thus: qHTS RealTime-Glo MT Cell Viability Assay in HEK293 cells - 0 hour (AID 1224880). Note: nearly all actives have a fitted effect of over 45% in size. Note: potency is the fitted concentration of half-maximal effect. The conditions noted are these: RealTime-Glo luminescence; series mostly up to 76.8 µM. The essentials: as §1
A short description of experiment [5]: A CellTox Green Cytotoxicity Assay to monitor cytotoxicity in HEK293 cells - 32 hour (AID 1224881). Note: nearly all actives have a fitted effect of over 40% in size. Note: potency is the fitted concentration of half-maximal effect. The conditions noted are these: CellTox Green fluorescence; series mostly up to 76.8 µM. The method in brief:
(§2)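 Fluorescence intensity, read at 0, 8, 16, 24, 32 and 40 h of compound treatment, reflected dye binding to DNA of dead HEK293 cells; compounds (23 nL, DMSO) were added 5 h after plating cells with reagent.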

A short description of experiment [6]: A CellTox Green Cytotoxicity Assay to monitor cytotoxicity in HepG2 cells - 0 hour (AID 1224882). Note: nearly all actives have a fitted effect of over 35% in size. Particulars: CellTox Green fluorescence; series mostly up to 76.8 µM. The method in brief:
(§3)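 Using 1536-well format, dye-containing HepG2 suspension was seeded, allowed 5 h at 37 C/5% CO2, dosed by pintool with compounds, positive and negative controls, and imaged for fluorescence across 40 h.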

Experiment [7] can be described thus: A CellTox Green Cytotoxicity Assay to monitor cytotoxicity in HEK293 cells - 24 hour (AID 1224875). Note: nearly all actives have a fitted effect of over 45% in size. Note: potency is the fitted concentration of half-maximal effect. Particulars: CellTox Green fluorescence; series mostly up to 76.8 µM. The essentials: as §2
A short description of experiment [8]: A CellTox Green Cytotoxicity Assay to monitor cytotoxicity in HepG2 cells - 16 hour (AID 1224876). Note: nearly all actives have a fitted effect of over 45% in size. Note: potency is the fitted concentration of half-maximal effect. The conditions noted are these: CellTox Green fluorescence; series mostly up to 76.8 µM. The method in brief: as §3
Experiment [9] in a line: A CellTox Green Cytotoxicity Assay to monitor cytotoxicity in HepG2 cells - 24 hour (AID 1224878). Note: nearly all actives have a fitted effect of over 45% in size. Note: potency is the fitted concentration of half-maximal effect. The conditions noted are these: CellTox Green fluorescence; series mostly up to 76.8 µM. The method in brief: as §3
Experiment [10] is described as follows: A CellTox Green Cytotoxicity Assay to monitor cytotoxicity in HepG2 cells - 40 hour (AID 1224879). Note: nearly all actives have a fitted effect of over 40% in size. Note: potency is the fitted concentration of half-maximal effect. The conditions noted are these: CellTox Green fluorescence; series mostly up to 76.8 µM. The essentials: as §3

Where “and” joins values, the source holds several entries; their conditions need not be identical. Equal values may be shown once. Results filed as inconclusive are left out. More than one record can exist for a structure, and the calls need not agree. Calls of active or inactive are those of the source. Calls come from the whole dose curve; as a rule, active = well fitted curve in the direction sought with a large enough effect in the repeat runs; inconclusive = weak or mixed curves; inactive = no such curve, though single readings can be large; an effect the other way counts as inactive or inconclusive.
% is set by controls: 0 for no effect and ±100 for the full control effect.

Regarding `CC(C)(C)C1CCC(CC2=C(O)c3ccccc3C(=O)C2=O)CC1` (configuration not stated), the Potency entry in experiment [1], in experiment [3], in [4] and in experiment [6] was “inactive” throughout. In experiment [2], the max response was -30% (inactive). Further, in experiment [5], the Potency was 21.3 µM (active).

`C/C(=C(/OCCOc1ccc(Cl)cc1)c1ccc(Cl)cc1Cl)n1ccnc1`: the Potency entry in experiment [1], in [7], in experiment [8], in experiment [3], in experiment [9] and in [10] was “inactive” throughout. Besides, the Potency result in [4], in [5] and in experiment [6] was “inactive” each time.

Regarding `CCCC(C)c1ccccc1O` (configuration not stated), the Potency result in [1], in [3], in experiment [4] and in experiment [6] was “inactive” each time. Besides, the max response in experiment [2] was -11.1% (inactive). The Potency in experiment [5] was 49 µM (active).

On to `CCc1cc(Cc2cc(CC)cc(C(C)(C)C)c2O)c(O)c(C(C)(C)C)c1`, for which the Potency was 49 µM (active) in experiment [1], 21.9 µM (active) in experiment [2] and 49 µM (active) in experiment [3]. Besides, the Potency entry in [4] and in experiment [6] was “inactive” each time.

With `Oc1cc2ccccc2c2ccccc12`, the Potency in experiment [1] was 11 µM (active); in experiment [7], 19.5 µM (active); in experiment [8] it was 13.8 µM (active); in experiment [3], 11 µM (active); in experiment [9], 11 µM (active); in experiment [10] it was 11 µM (active). Also, the Potency in [5] is 17.4 µM (active). In experiment [6], the Potency result is “inactive”.

Take `C[n+]1ccn(Cc2ccccc2)c1`: the Potency result in experiment [1], in experiment [7], in experiment [8], in [3], in [9] and in [10] was “inactive” throughout. For the same compound, the Potency entry in [4], in experiment [5] and in [6] was “inactive” throughout.

`CC(C)OC(=O)c1cc2c(OCC(O)CNC(C)(C)C)cccc2[nH]1` (configuration not stated): the Potency result in [1], in [3], in [9], in [4] and in [6] was “inactive” in each case. Further, the Potency in [2] was 9.52 µM (active).

`O=c1cc(-c2ccc(O)cc2)oc2cc(O)cc(O)c12`: the Potency entry in experiment [1], in [7], in experiment [3], in experiment [4], in [5] and in experiment [6] was “inactive” in each case. Besides, the Potency entry was “inactive and 27.5 µM (active)” in experiment [8]; “inactive and 34.7 µM (active)” in experiment [9]; 38.9 µM (active) in experiment [10].

Turning to `O=C(NO)C1(NS(=O)(=O)c2ccc(Oc3ccc(F)cc3)cc2)CCOCC1`, the Potency entry in experiment [1], in [7], in [8], in [3], in [9] and in experiment [10] was “inactive” throughout. In addition, the Potency result in experiment [5] and in experiment [6] was “inactive” in each case.

Turning to `CCCCC(CC)COP(=O)(O)OCC(CC)CCCC` (configuration not stated), the Potency result in experiment [1], in experiment [8], in experiment [3], in [4] and in experiment [6] was “inactive” each time. Besides, the Potency in experiment [7] was 43.6 µM (active); in [9] it was 49.1 µM (active) and inactive; in experiment [10], 54.9 µM (active); in experiment [5] it was 43.6 µM (active).

Regarding `O=C(Oc1cccc2cccnc12)c1ccccc1`, the Potency entry in [1], in experiment [4] and in experiment [6] was “inactive” throughout. Besides, the max response in experiment [2] was -33.8% (inactive). In [10], the Potency was 0.477 µM (active).

Take `O=C(OCC1CO1)C1CCCCC1C(=O)OCC1CO1` (configuration not stated): the Potency entry in [1], in experiment [7], in experiment [8], in experiment [3], in experiment [9] and in [10] was “inactive” each time. Besides, the Potency result in experiment [4], in [5] and in experiment [6] was “inactive” each time.

Regarding `CC(C)CCCCCCCCCCCCCCC(=O)O`, the Potency result in experiment [1], in [7], in [8], in experiment [3], in experiment [9] and in experiment [10] was “inactive” each time. For the same compound, the Potency entry in experiment [4], in experiment [5] and in experiment [6] was “inactive” in each case.

On to `COc1c(C)c2c(c(O)c1C/C=C(\C)CCC(=O)O)C(=O)OC2`, for which the Potency result in [1], in [7], in experiment [8], in [3], in experiment [9] and in [10] was “inactive” each time. Moreover, the Potency result in experiment [4], in experiment [5] and in experiment [6] was “inactive” each time.

For `CNc1ccc(O)cc1`, the Potency in [1] was 48.9 µM (active); in [2] it was 12.3 µM (active); in experiment [10], 48.9 µM (active); in experiment [4], 17.3 µM (active); in [5], 12.3 µM (active). The Potency entry in [6] is “inactive”.

`O=c1cccccc1O`: the Potency result in experiment [1], in [7], in [8], in experiment [3], in [9] and in [10] was “inactive” throughout. Besides, the Potency result in [4], in experiment [5] and in experiment [6] was “inactive” in each case.

As for `CCOC(=O)O[C@]1(C(=O)OCCl)CC[C@H]2[C@@H]3CCC4=CC(=O)C=C[C@]4(C)[C@H]3[C@@H](O)C[C@@]21C`, the Potency result in experiment [1], in [7], in experiment [8], in experiment [3], in [9] and in [10] was “inactive” throughout. Also, the Potency entry in [5] and in [6] was “inactive” in each case.

With `CN(C)CCCOC1(Cc2ccccc2)CCCCCC1`, the Potency result in [1], in experiment [7], in [8], in experiment [3], in experiment [9] and in experiment [10] was “inactive” each time. In addition, the Potency result in experiment [5] and in experiment [6] was “inactive” each time.

For `O=C(O)c1cc(O)c2c(c1)C(=O)c1cccc(O)c1C2=O`, the Potency result in experiment [1], in experiment [7], in [8], in experiment [3], in [9] and in experiment [10] was “inactive” throughout. The Potency entry in [4], in experiment [5] and in experiment [6] was “inactive” throughout.
